# Assay results as given in PubChem BioAssay (EPA / NIEHS).
# Where a structure was tested more than once in an assay, its records may differ in their call. Active and inactive are the calls of the source. Rule for the calls: active = hit-call score of the fitted dose curve at least 0.9, where 1 is the maximum; inactive = score below 0.9.
# Experiment: CCTE_Shafer_MEA_dev_network_spike_peak: CCTE's Neural Network Formation Assay for Mean Number of Electrodes in Network Spike, Shafer Lab (AID 2284049);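 for AC50: fitted for loss of signal meaning fewer electrodes in network spikes than DMSO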
# How it was run: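 Continuous 12-day exposure of rat cortical cultures, starting at plating, on MEA plates. Endpoint: electrodes participating in network-spike peaks, AUC across DIV 5–12, DMSO as negative control.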
Structure (SMILES),AC50,outcome
C[n+]1ccc(-c2cc[n+](C)cc2)cc1,1.38 µM (active),
C/C(=C/C=C/[C@@H](C)C(=O)O)[C@H]1CN[C@H](C(=O)O)[C@H]1CC(=O)O,1.83 µM (active),inactive
CP(=O)(O)CCC(N)C(=O)O (centres undefined),,inactive
NCCc1cc(O)c(O)cc1O,6.57 µM (active),
CCOP(=S)(OCC)SCS(=O)C(C)(C)C (centres undefined),0.555 µM (active),
C[n+]1ccc(-c2ccccc2)cc1,6.52 µM (active),
O=C(O)CNCP(=O)(O)O,,inactive
C#CCN(C)[C@H](C)Cc1ccccc1,,inactive
Cn1nc(C(F)(F)F)c(CS(=O)(=O)C2=NOC(C)(C)C2)c1OC(F)F,50 µM (active),
CCCCC(CC)COC(=O)c1cc(Br)c(Br)c(Br)c1Br (centres undefined),18.9 µM (active),
CC1(C)C(C=C(Cl)c2ccc(Cl)cc2)C1C(=O)OC(C#N)c1ccc(F)c(Oc2ccccc2)c1 (centres undefined),13.1 µM (active),
CCOP(=O)(Oc1cnc(C(C)(C)C)nc1)OC(C)C (centres undefined),,inactive
CC1(C)[C@H](C=C(Cl)Cl)[C@H]1C(=O)OCc1c(F)c(F)cc(F)c1F,16.7 µM (active),
CC(=O)[O-].CC(=O)[O-].O.O.O.[Pb+2],12.5 µM (active),
CC1(C)C(C=C(Cl)Cl)C1C(=O)O[C@H](C#N)c1cccc(Oc2ccccc2)c1 (some centres undefined),2.75 µM (active),
CCOP(=O)(OCC)OC(Cl)C(Cl)(Cl)Cl (centres undefined),2.29 µM (active),
CCOP(=O)(OCC)SCSC(C)(C)C,49.5 µM (active),
CC1(C)[C@@H](C=C(Cl)Cl)[C@@H]1C(=O)O[C@@H](C#N)c1ccc(F)c(Oc2ccccc2)c1,11.8 µM (active),
COP(=O)(OC)SCN1C(=O)c2ccccc2C1=O,,inactive
CP(=O)(O)CC[C@H](N)C(=O)O,,inactive
CC(=O)[O-].[Tl+],,inactive

# Experiment: CCTE_Shafer_MEA_dev_spike_duration_mean: CCTE's Neural Network Formation Assay for Mean Spike Duration, Shafer Lab (AID 2284051);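 note: mean network spike duration pooled as area under curve over DIV 5 to 12 recordings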;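 for AC50: potency for a decrease in mean network spike duration versus DMSO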
# How it was run: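 Spontaneous activity was recorded on days 5, 7, 9 and 12 from rat cortical cultures grown on microelectrode arrays and dosed continuously from day 0, with media and compound renewed after the DIV 5 and 9 recordings. Network-spike duration was collapsed by area under the curve.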
Structure (SMILES),AC50,outcome
C[n+]1ccc(-c2cc[n+](C)cc2)cc1,1.15 µM (active),
C/C(=C/C=C/[C@@H](C)C(=O)O)[C@H]1CN[C@H](C(=O)O)[C@H]1CC(=O)O,1.13 µM (active),inactive
CP(=O)(O)CCC(N)C(=O)O (centres undefined),,inactive
NCCc1cc(O)c(O)cc1O,5.15 µM (active),
CCOP(=S)(OCC)SCS(=O)C(C)(C)C (centres undefined),,inactive
C[n+]1ccc(-c2ccccc2)cc1,,inactive
O=C(O)CNCP(=O)(O)O,,inactive
C#CCN(C)[C@H](C)Cc1ccccc1,,inactive
Cn1nc(C(F)(F)F)c(CS(=O)(=O)C2=NOC(C)(C)C2)c1OC(F)F,31.2 µM (active),
CCCCC(CC)COC(=O)c1cc(Br)c(Br)c(Br)c1Br (centres undefined),17.7 µM (active),
CC1(C)C(C=C(Cl)c2ccc(Cl)cc2)C1C(=O)OC(C#N)c1ccc(F)c(Oc2ccccc2)c1 (centres undefined),5.21 µM (active),
CCOP(=O)(Oc1cnc(C(C)(C)C)nc1)OC(C)C (centres undefined),,inactive
CC1(C)[C@H](C=C(Cl)Cl)[C@H]1C(=O)OCc1c(F)c(F)cc(F)c1F,22.8 µM (active),
CC(=O)[O-].CC(=O)[O-].O.O.O.[Pb+2],22.2 µM (active),
CC1(C)C(C=C(Cl)Cl)C1C(=O)O[C@H](C#N)c1cccc(Oc2ccccc2)c1 (some centres undefined),2.95 µM (active),
CCOP(=O)(OCC)OC(Cl)C(Cl)(Cl)Cl (centres undefined),1.39 µM (active),
CCOP(=O)(OCC)SCSC(C)(C)C,,inactive
CC1(C)[C@@H](C=C(Cl)Cl)[C@@H]1C(=O)O[C@@H](C#N)c1ccc(F)c(Oc2ccccc2)c1,6.21 µM (active),
COP(=O)(OC)SCN1C(=O)c2ccccc2C1=O,,inactive
CP(=O)(O)CC[C@H](N)C(=O)O,,inactive
CC(=O)[O-].[Tl+],,inactive
